An excerpt weighted towards active compounds, which were near 6.6% of everything screened.
Mdm2-MdmX inh – inhibitors of human Mdm2/MdmX interaction. SaOS-2 split-luciferase Mdm2/MdmX complementation, luminescence. inhibition, % at 8 µM. O15151+Q00987. 3% of 330,000 active;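 active = inhibition of at least 50% at 8 µM in the primary screen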
Target sequence (O15151 whole entry, looked up): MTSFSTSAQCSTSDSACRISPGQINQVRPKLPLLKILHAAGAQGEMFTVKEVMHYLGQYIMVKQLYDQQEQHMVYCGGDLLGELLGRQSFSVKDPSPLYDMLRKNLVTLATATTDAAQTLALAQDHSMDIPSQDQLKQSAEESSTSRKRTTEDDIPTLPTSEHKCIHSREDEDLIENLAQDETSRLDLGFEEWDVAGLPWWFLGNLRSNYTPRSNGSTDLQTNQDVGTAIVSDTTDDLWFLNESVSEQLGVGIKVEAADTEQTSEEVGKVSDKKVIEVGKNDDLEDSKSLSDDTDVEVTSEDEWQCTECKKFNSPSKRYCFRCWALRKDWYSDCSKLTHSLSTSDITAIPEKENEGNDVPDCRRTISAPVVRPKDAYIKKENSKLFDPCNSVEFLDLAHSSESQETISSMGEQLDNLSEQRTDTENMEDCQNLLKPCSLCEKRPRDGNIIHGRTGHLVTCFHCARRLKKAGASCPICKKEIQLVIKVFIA
Target sequence (Q00987 whole entry, looked up): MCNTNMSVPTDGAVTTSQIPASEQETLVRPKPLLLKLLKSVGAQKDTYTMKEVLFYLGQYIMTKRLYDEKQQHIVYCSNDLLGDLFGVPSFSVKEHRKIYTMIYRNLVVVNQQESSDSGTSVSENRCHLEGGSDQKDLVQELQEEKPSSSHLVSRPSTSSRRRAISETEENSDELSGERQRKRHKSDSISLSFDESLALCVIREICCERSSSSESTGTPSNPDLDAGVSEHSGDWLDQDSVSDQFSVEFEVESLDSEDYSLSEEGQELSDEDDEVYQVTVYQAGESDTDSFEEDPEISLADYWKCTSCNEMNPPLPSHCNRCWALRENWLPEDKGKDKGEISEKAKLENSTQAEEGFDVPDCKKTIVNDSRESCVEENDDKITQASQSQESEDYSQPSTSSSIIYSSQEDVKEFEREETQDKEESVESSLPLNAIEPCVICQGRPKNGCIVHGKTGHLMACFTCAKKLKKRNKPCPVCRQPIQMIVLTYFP
Beta cell apopt – blocks beta cell apoptosis; protection from apoptosis, % (test concentration not listed); 0.8% of 300,000 active; INS-1E cytokine-induced death, ATP luminescence, 48 h; percent of positive-control rescue, neutral wells zero;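 active = Every replicate reaches about 75%, or at least half do and their mean reaches it too, limit read from the data; inconclusive = At least half of replicates reach the limit but their mean does not; inactive = Under half of replicates reach the limit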;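 note: 0% = cytokine-treated negative control wells and 100% = positive control rescue; higher means more ATP so stronger rescue from cytokine killing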
CSC inhib – blocks cancer stem cells. cancer stem cell-like cells viability, luminescence. inhibition, % at 7.5 µM. 1.1% of 300,000 active. AID 2717; in the data active = inhibition above about 75%; inconclusive = no clear call, values can overlap the other calls; tested in HMLE shEcad cells
MPTP inh – inhibitors of mitochondrial permeability transition pore. isolated mouse mitochondria, Ca2+ swelling absorbance, 30 min. inhibition, % at 10 µM. AID 602449. 1.4% of 360,000 active;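 active = inhibition of 50% or more, scaled per plate between neutral and stimulator controls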;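 note: 0% = DMSO wells given calcium and 100% = 1 mM EGTA wells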
NR3A LBD binder – modulators (binders) of human NR3A ligand-binding domain; 2.5% of 340,000 active; Tm shift relative to glycine control, % at 25 µM; NR3A LBD differential scanning fluorimetry, Tm shift; 0% = protein alone, 100% = glycine-bound protein;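 active = melting temperature shift of at least 10% of the positive control shift, at one fixed dose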
Gli-Sufu antag – blocks Gli-Sufu signaling in a luciferase reporter; AID 588413; 0.74% of 340,000 active; Sufu-KO-LIGHT fibroblasts, Gli luciferase reporter luminescence; inhibition, % at 5 µM;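 active = inhibition above about 55%, limit read from the data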;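 note: 0% = DMSO-treated cells and 100% = wells with medium but no cells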
Mdm2-MdmX conf – human Mdm2/MdmX binding inhibition, confirmed; luminescent assay; AID 489028; inhibition, % at 8 µM; shares compounds with Mdm2-MdmX inh; 55% of 10,000 active; in the data active = inhibition above about 40%
Full FLuc ctr – counter-screen for Mdm2/MdmX inhibitors: full-length luciferase. SaOS-2 full-length luciferase counterscreen, luminescence. inhibition, % at 8 µM. 77% of 6,200 active. AID 504607. shares compounds with Mdm2-MdmX inh;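 active = mean inhibition at 8 µM reaching about 37%, which flags the compound as non-specific, limit read from the data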;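 note: p53-null SaOS-2 cells with luciferase driven by a doxycycline-inducible promoter; compound on cells about two nights before reading with doxycycline added after day one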
MPTP counter – mitochondrial membrane potential, counter-screen. shares compounds with MPTP inh. inhibition, % at 10 µM. isolated mitochondria, Rhodamine 123 fluorescence. 78% of 5,000 active; in the data active = inhibition above about 22%;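 note: 0% = DMSO vehicle and 100% = positive control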
Active calls of the source: *; ? = inconclusive; · = no result given.

SMILES	Mdm2-MdmX inh	Beta cell apopt	CSC inhib	MPTP inh	NR3A LBD binder	Gli-Sufu antag	Mdm2-MdmX conf	Full FLuc ctr	MPTP counter
CC(C)(C)c1ccc(Cn2c(=N)n(CC(O)c3ccco3)c3ccccc32)cc1 (centres undefined)	98*	38	10	56*	-2	65*	84*	40*	21*
CC(=O)Nc1cc(-c2cccnc2)cn2c(-c3cccc(C(F)(F)F)c3)cnc12	·	·	·	-1	·	·	·	·	·
O=c1c2cc([N+](=O)[O-])ccc2sn1-c1ccccc1	·	·	·	9	·	·	·	·	·
Cc1nc(N2CCN(C)CC2)c2c(C)c(C(=O)Nc3ccc(F)cc3)sc2n1	23	4	2	0	0	10	·	·	·
CN1CCN(C(c2ccc(Cl)cc2)c2cc(Cl)c3cccnc3c2O)CC1 (centres undefined)	73*	68	-16	75*	34*	4	72*	38*	-23
Cc1ccccc1CC1(C)C(=O)Nc2ccc(S(=O)(=O)NC3CCCCC3)cc21 (centres undefined)	·	·	·	0	·	·	·	·	·
Cc1ccc(Nc2nc(NCc3ccco3)c3ccccc3n2)cc1	70*	76*	56	93*	1	34	-42	·	89*
CC1CCN(CCCNC(=O)c2ccc3c(=O)n(Cc4ccc(Cl)cc4)c(=S)[nH]c3c2)CC1	88*	-6	88*	95*	-7	8	38	76*	-22
Cc1cccc(NC(=O)NNC(=O)c2cc(-c3ccccc3Cl)nc3ccccc23)c1	-5	0	22	-3	8	4	·	·	·
Cc1cc(N2CCN(c3ccccc3)CC2)nc(NCc2ccccc2)n1	76*	36	-14	65*	2	16	33	·	21*
Nc1c(Cl)cc(-c2cn(CCC(=O)O)c(-c3ccncc3)n2)cc1Cl	14	-5	-2	-1	2	-24	·	·	·
Cc1cccc(N2C(=O)CC(N3CCC(c4nc5ccccc5[nH]4)CC3)C2=O)c1 (centres undefined)	-1	2	7	1	-1	-29	·	·	·
O=C(NC(NC(=S)Nc1ccccc1Cl)C(Cl)(Cl)Cl)c1cccc(Cl)c1 (centres undefined)	97*	49	111*	77*	13*	14	95*	22	62*
O=C(Nc1cccc(C(F)(F)F)c1)Nc1ccc(N2CCCC2)c(S(=O)(=O)Nc2ccccc2Cl)c1	99*	103*	78*	94*	30*	18	97*	57*	41*
c1ccc(CN2CCC(Nc3nc(-c4ccccc4)nc4ccccc34)CC2)cc1	83*	35	139*	106*	6	2	39	85*	-5
COc1ccc(C(=O)c2sc(Nc3ccccc3)c(C(=O)Nc3ccc(OC)c(OC)c3)c2N)cc1	6	-2	19	0	-5	-27	·	·	·
O=C(NNC1=C(C(=O)C(F)(F)F)CCC1)c1ccc(Cl)cc1	52*	9	82*	92*	-27	-27	55*	76*	77*
Cc1ccc2c(c1)-n1c(nc3ccccc3c1=O)C(Cc1ccc(O)cc1)NC2=O (centres undefined)	11	-10	·	·	·	·	·	·	·
COc1ccc(CNCCC(c2ccc(F)cc2)c2ccc(OC)cc2)cc1 (centres undefined)	66*	6	26	56*	0	24	43*	82*	-8
COc1ccc(C(=O)/C=C/Nc2ccc([N+](=O)[O-])cc2)cc1	-13	1	-10	5	-11	-55	·	·	·
O=C(c1ccc(S(=O)(=O)c2ccccc2Cl)c([N+](=O)[O-])c1)N1CCCCCC1	51*	35	21	79*	12*	19	25	·	49*
c1ccc(CNc2nc(N3CCN(Cc4ccccc4)CC3)nc3ccccc23)cc1	81*	23	98*	53*	0	12	25	·	81*
COc1ccc(-c2[nH]ncc2N=Nc2cc(C)cc(C)c2)cc1	49	18	7	4	-9	1	·	·	·
O=C(Nc1ccc(Cl)cc1)Nc1nnc(CSCc2ccccc2)s1	58*	32	24	97*	-6	16	23	·	60*

Bioassay records (PubChem BioAssay)
